Compound activity (PubChem)
CYP2C9 activ = activators of human CYP2C9; activation factor at 5 µM; recombinant CYP2C9, luciferin-H conversion, luminescence; active compounds read high; factor 1 = untreated enzyme, 0 = blocked; AID 1024; P11712; actives 1.4% (n = 96,000);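 active means activation factor of 2 or more for CYP2C9 at a 5 µM dose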
CYP2C19 activ = activators of human cytochrome P450 2C19. recombinant CYP2C19, luciferin-H EGE luminescence; active compounds read high; 0 = fully inhibited enzyme, 1 = untreated enzyme. AID 1025. 96,000 tested, under 10 active. activation factor at 5 µM. P33261;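 active means activation factor of at least 2 at 5 µM in the primary screen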
Cav3 T inh = blocks human Cav3.2 T-type calcium channel. O95180. Cav3.2-expressing cells, Fluo-4 calcium fluorescence FDSS; active compounds read low. B-score at 10 µM. actives 4% (n = 100,000). AID 449739;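 active means single-dose well whose peak fluorescence ratio is a statistical outlier from its plate by either plate-standardised score or position-corrected B-score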
Target sequence (O95180 whole entry, looked up): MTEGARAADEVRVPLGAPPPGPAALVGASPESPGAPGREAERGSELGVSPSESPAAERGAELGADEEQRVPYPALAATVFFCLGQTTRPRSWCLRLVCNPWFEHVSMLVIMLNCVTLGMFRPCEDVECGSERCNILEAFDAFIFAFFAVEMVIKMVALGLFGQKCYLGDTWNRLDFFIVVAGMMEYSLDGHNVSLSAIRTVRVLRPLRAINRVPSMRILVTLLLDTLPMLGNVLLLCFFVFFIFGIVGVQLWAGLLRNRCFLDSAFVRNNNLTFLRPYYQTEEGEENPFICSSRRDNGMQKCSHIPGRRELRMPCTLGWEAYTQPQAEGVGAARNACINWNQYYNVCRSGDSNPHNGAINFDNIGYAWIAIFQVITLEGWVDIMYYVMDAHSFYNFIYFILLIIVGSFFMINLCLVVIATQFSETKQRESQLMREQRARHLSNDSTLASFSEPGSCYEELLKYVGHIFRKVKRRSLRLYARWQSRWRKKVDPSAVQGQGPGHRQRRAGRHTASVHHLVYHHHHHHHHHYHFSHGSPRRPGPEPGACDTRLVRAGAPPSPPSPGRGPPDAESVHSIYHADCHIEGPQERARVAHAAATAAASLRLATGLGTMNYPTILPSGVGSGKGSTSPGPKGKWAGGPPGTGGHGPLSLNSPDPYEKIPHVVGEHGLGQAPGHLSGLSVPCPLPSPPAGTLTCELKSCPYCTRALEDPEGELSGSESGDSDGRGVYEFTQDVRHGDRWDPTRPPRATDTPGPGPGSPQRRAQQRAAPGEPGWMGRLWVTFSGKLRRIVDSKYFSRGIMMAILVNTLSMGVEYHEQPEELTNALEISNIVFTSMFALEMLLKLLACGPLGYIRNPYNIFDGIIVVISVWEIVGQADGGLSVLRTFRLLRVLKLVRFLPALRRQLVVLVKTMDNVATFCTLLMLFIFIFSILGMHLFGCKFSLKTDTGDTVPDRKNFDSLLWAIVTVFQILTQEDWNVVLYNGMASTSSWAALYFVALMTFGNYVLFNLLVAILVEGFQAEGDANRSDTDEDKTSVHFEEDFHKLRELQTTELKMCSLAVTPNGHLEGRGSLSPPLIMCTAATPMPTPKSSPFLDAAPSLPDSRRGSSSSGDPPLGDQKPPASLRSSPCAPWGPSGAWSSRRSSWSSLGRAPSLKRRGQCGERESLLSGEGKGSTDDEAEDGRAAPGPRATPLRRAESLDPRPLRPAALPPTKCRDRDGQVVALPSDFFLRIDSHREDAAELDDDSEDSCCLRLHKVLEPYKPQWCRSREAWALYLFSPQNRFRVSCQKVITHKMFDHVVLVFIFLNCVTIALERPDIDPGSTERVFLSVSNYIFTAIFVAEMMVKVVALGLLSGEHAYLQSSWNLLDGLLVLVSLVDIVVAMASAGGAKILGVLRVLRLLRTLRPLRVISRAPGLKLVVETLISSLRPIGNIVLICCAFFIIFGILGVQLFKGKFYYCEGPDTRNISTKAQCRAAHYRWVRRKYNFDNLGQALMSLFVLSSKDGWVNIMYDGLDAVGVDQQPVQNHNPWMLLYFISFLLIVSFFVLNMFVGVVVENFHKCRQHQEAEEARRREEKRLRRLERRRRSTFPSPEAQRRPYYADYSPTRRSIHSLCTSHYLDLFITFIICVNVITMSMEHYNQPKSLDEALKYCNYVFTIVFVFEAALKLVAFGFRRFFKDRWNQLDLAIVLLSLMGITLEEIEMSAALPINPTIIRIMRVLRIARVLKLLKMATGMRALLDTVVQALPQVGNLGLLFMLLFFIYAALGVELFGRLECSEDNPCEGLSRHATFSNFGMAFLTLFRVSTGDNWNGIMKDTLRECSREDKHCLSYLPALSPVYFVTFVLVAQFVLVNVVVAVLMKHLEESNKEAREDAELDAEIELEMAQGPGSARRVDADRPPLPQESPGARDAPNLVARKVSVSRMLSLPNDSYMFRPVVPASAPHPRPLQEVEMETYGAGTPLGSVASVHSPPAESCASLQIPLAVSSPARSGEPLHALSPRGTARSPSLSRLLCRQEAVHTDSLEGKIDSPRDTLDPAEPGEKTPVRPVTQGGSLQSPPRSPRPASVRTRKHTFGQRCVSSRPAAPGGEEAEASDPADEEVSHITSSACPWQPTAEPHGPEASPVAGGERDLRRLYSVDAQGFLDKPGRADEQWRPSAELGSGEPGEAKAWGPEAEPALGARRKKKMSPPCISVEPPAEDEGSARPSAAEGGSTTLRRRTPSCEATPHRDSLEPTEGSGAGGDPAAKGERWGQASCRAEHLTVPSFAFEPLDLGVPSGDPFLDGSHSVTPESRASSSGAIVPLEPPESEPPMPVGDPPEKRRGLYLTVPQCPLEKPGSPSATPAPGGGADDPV
CYP2C19 inh = blocks human cytochrome P450 2C19 | P33261 | CYP2C19 Supersomes, luciferin-H EGE luminescence, 30 min | inhibition, % at 5 µM | actives 21% (n = 96,000) | AID 778;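 active means CYP2C19 inhibition above a set limit at 5 µM in the primary screen, cut at about 50% in these data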
Pyk2 oligo antag = Pyk2 (human) oligomerization antagonism | Q14289 | Q293 cells, Pyk2 FERM NanoBiT luminescence; active compounds read low | z-score (the deposit names both 25 µM and 10 µM) | actives 0.83% (n = 99,000) | AID 1347419;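 active means Z-score of -3 or lower, scaled per plate to the spread of control and sample wells; inactive means z-score above -3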;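 further: negative z-score means lost luminescence so less FERM oligomerization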
CYP2C9 inh = inhibitors of human CYP2C9; P11712; CYP2C9 Supersomes, luciferin-H conversion, luminescence; inhibition, % at 5 µM; actives 20% (n = 96,000); AID 777;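 active means blocking of liver enzyme CYP2C9 beyond about 50% at 5 µM, limit read from the data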
Large screens that a line does not name were inactive. The list is not random: actives were taken first. Their share in the collection is about 27%.

Cc1ccc(N=C(NOC(=O)c2ccccc2)c2nonc2N)c(C)c1	none
CCCCNC(=O)C1CCCN1C(=O)Nc1ccccc1 (stereo not drawn)	none (no result: CYP2C9 activ, CYP2C19 activ, CYP2C19 inh, CYP2C9 inh)
Cc1ccc(C)c(N(CC(=O)NC2CCCC2)C(=O)CCCC(=O)Nc2ccccn2)c1	CYP2C19 inh 80.1, CYP2C9 inh 83.4
O=[N+]([O-])c1ccccc1NCCNS(=O)(=O)c1ccc(Cl)cc1	none (no result: CYP2C9 activ, CYP2C19 activ, Cav3 T inh, CYP2C19 inh, CYP2C9 inh)
Cc1ccc(Nc2cc(-n3nc(C)cc3C)ncn2)c(C)c1	CYP2C19 inh 54
CCNc1nc(N)nc(Oc2ccc(OCCOc3ccccc3)nn2)n1	none
O=[n+]1c2c(n([O-])c3cc(F)c(N4CCCC4)cc31)CCCC2	Cav3 T inh -7.3
Cc1nc2ccc(NC(=O)c3ccc(Cl)c(NC(=O)c4cccs4)c3)cc2s1	CYP2C9 inh 54
COc1ccccc1-c1nnc(SCC(=O)NC2CCCCC2)o1	CYP2C19 inh 53.8 (no result: Pyk2 oligo antag)
COc1cccc(N(C(=O)c2cccs2)c2nc3ccccc3s2)c1	none
Cc1ccccc1CN(c1ccc(C(=O)Nc2cccnc2)cc1)S(C)(=O)=O	CYP2C19 inh 98.5, CYP2C9 inh 95.9
Cc1ccc([N+](=O)[O-])cc1N/C=C/C(=O)c1ccco1	CYP2C9 inh 50.8
O=C(NCc1ccccc1C(F)(F)F)C1CC(c2cc(C(F)(F)F)cc(C(F)(F)F)c2)=NO1 (stereo not drawn)	none (no result: CYP2C9 activ, CYP2C19 activ, CYP2C19 inh, Pyk2 oligo antag, CYP2C9 inh)
CCCCOC(=O)C(C#N)c1nc2ccccc2nc1N1CCOCC1 (stereo not drawn)	CYP2C19 inh 52
CN(c1ccc(C(=O)Nc2ccccc2C(F)(F)F)cc1)S(C)(=O)=O	none
CC(C)(C)OC(=O)N1CC=C2C(C#N)=C(N)C(C#N)(C#N)C(c3cccs3)C2C1 (stereo not drawn)	CYP2C9 inh 59.5
Cc1cccc(Cn2c(C(=O)OC(C)C)cc3c2ccn3C)c1	none
COc1ccc(C2C(C(=O)N3CCN(C)CC3)c3ccccc3C(=O)N2C2CCCCC2)cc1 (stereo not drawn)	none
Cc1[nH]n(-c2ccccc2)c(=O)c1C1(C(F)(F)F)C(=O)N(c2ccccc2)C2=C1C(=O)CC(C)(C)C2 (stereo not drawn)	CYP2C9 inh 73
CC(=O)CCc1c[nH]c2c(C(=O)O)cccc12	none
CCOc1ccc(N(CC)C(=O)COc2cc(=O)n(C)c3ccccc23)cc1	CYP2C9 inh 69.9 (no result: Pyk2 oligo antag)
Cn1cnnc1SCc1ccc(C#N)cc1Cl	none
O=C(O)c1ccccc1C1=Nc2ccc(O)cc2Oc2cc(O)ccc21	Cav3 T inh -9.2
CCOc1cc(CN2CCOCC2)cc(C(C)=O)c1	none
C=CCNCCCCOc1ccc(OCC)cc1	none
CC1(OC(=O)C2CCCC2)C(=O)C=C2C=C(c3ccsc3)N(CCc3ccccn3)C=C2C1=O (stereo not drawn)	none (no result: CYP2C9 activ, CYP2C19 activ, CYP2C19 inh, Pyk2 oligo antag, CYP2C9 inh)
CCCCOn1c(C)c(C(=O)OCC)c2c3nonc3ccc21	none (no result: CYP2C9 activ, CYP2C19 activ, CYP2C19 inh, CYP2C9 inh)
COn1c(C)c(C(C)=O)c2c3nonc3ccc21	CYP2C19 inh 61, CYP2C9 inh 50
CCOC(=O)/C=C1\NC(=O)C(C)S1 (stereo not drawn)	CYP2C9 activ 2.1
COC(=O)C1=C(C)N(CCc2cc(OC)c(OC)c(OC)c2)C(=O)N[C@H]1c1ccccc1	none (no result: CYP2C9 activ, CYP2C19 activ, CYP2C19 inh, Pyk2 oligo antag, CYP2C9 inh)
CC(=O)Cc1nsc(Nc2ccccc2)n1	CYP2C19 inh 77
CCS(=O)(=O)NCCc1csc(-c2cccnc2)n1	none (no result: Pyk2 oligo antag)
Cc1ccn2c(Nc3ccccc3C)c(-c3ccncc3)nc2c1	none (no result: CYP2C9 activ, CYP2C19 activ, Cav3 T inh, CYP2C19 inh, CYP2C9 inh)
CCOC(=O)C1=C(C)NC(C)=C(C(=O)OCC)C1/C=C/c1ccccc1	CYP2C19 inh 68.4, CYP2C9 inh 70.1
CNc1oc(-c2ccc(Cl)cc2)nc1P(=O)(c1ccccc1)c1ccccc1	CYP2C9 inh 64
COc1ccc(NC(=O)c2cc(Cl)ccc2NC(=O)c2ccco2)c(OC)c1	CYP2C19 inh 73, CYP2C9 inh 94
O=c1[nH]ncc(N/N=C/c2ccccc2)c1Cl	none
O=C(O)c1ccccc1-c1nc2ccccc2c(=O)[nH]1	none
CC1=Nn2c(nnc2-c2ccc(F)cc2)SC1	none
C#CCNc1cc(C)nc2ncnn12	none (no result: Cav3 T inh)
C[C@@H](Oc1ccccc1)c1nnn(Cc2ccccc2)c1-c1c([C@@H](C)Oc2ccccc2)nnn1Cc1ccccc1	none (no result: CYP2C9 activ, CYP2C19 activ, CYP2C19 inh, Pyk2 oligo antag, CYP2C9 inh)
CSc1nnc(C)c(=O)[nH]1	none (no result: CYP2C9 activ, CYP2C19 activ, CYP2C19 inh, CYP2C9 inh)
COc1ccc(C2(CCN)CC(C)N(C)CC2C)cc1 (stereo not drawn)	none
O=C1CCc2cc(S(=O)(=O)N3CCC(C(=O)NC4CCCC4)CC3)ccc2N1	CYP2C9 inh 52 (no result: Pyk2 oligo antag)
C=CCNC(=O)C1CC(=O)N(c2ccc(OCC(=O)Nc3cccc(OC)c3)cc2)C1 (stereo not drawn)	CYP2C9 inh 56
S=C1NC[C@H](Cc2ccccc2)N1CCCCC1CCCCC1	none (no result: CYP2C9 activ, CYP2C19 activ, CYP2C19 inh, Pyk2 oligo antag, CYP2C9 inh)
Cc1ccc(S(=O)(=O)NCC(c2ccccc2)N2CCN(CCC#N)CC2)cc1 (stereo not drawn)	CYP2C19 inh 76
CC(C)(C)c1nnc2sc(SCC(=O)N3CCCc4ccccc43)nn2c1=O	CYP2C19 inh 71
CSc1nc(Oc2ccc(=O)n(C)n2)nc(N(C)C)n1	none
CCN(C(=O)c1ccccc1Cl)c1ccccc1	CYP2C19 inh 62
O=S(=O)(N1CCCCCC1)N1CCN(S(=O)(=O)N2CCCCC2)CC1	none
Cc1cc(C(=O)OCC(=O)NCCCN2CCCC2=O)c2ccccc2n1	none
COC(=O)[C@H](Cc1ccccc1)NC(=O)[C@@]1(C)C[C@@H]1[C@@H](NC(=O)OCc1ccccc1)c1ccccc1	none (no result: CYP2C9 activ, CYP2C19 activ, CYP2C19 inh, Pyk2 oligo antag, CYP2C9 inh)
CCc1cccc2cc3c(N)c(C(=O)Nc4ccc(S(=O)(=O)N5CCCC5)cc4)sc3nc12	none (no result: CYP2C9 activ, CYP2C19 activ, Cav3 T inh, CYP2C19 inh, CYP2C9 inh)
CCOC(=O)c1c(C)oc2cc(Br)c(OC(=O)N3CCOCC3)cc12	CYP2C19 inh 75.8, CYP2C9 inh 51.4
CCOCCCNC(=O)COc1ccc(OC)cc1	none (no result: Cav3 T inh)
O=C(NCC1CCCO1)c1cnn2c1NC(c1ccccc1)CC2C(F)(F)F (stereo not drawn)	none (no result: Cav3 T inh)
COc1ccc(CSCC(=O)N/N=C/c2ccc(OCC(=O)NCc3ccco3)cc2)cc1	CYP2C19 inh 58, CYP2C9 inh 70
Nc1ccc2[nH]ncc2c1	none (no result: CYP2C9 activ, CYP2C19 activ, CYP2C19 inh, Pyk2 oligo antag, CYP2C9 inh)
N#Cc1c(N)nc(SCc2ccccn2)c(C#N)c1-c1cccs1	Pyk2 oligo antag -3.8
Cc1ccc(-c2nc3ccccc3c(=O)n2CCN2CCOCC2)cc1	none
CCOCC(=O)Nc1nc2ccc(OCC)cc2s1	CYP2C19 inh 52
CCOC(=O)c1c(NC(=O)CSc2nnc(C)s2)sc2c1CCC(CC)C2 (stereo not drawn)	none (no result: CYP2C9 activ, CYP2C19 activ, CYP2C19 inh, CYP2C9 inh)
CSCC[C@H](NC(=O)CC(C)(C)C)c1nc2ccccc2[nH]1	none
Cc1cccc(N2CCN(C(=O)CCCSc3nc4ccccc4[nH]3)CC2)c1C	Cav3 T inh -5.5
COc1ccc(OC)c(NC(=O)CSc2nnc(Cc3cccn3C)n2-c2ccc(F)cc2)c1	CYP2C19 inh 72.9, CYP2C9 inh 54.2 (no result: Pyk2 oligo antag)
COCCCN1C(=O)c2ccc(C(=O)O)cc2C1=O	none
O=C(C1CCN(S(=O)(=O)c2ccc(Cl)cc2)CC1)N1CCOCC1	none
Cc1ccc(S(=O)(=O)Nc2ccc3c(c2)nc2n3CCN(Cc3ccccc3)C2)cc1	CYP2C19 inh 83, CYP2C9 inh 96
